# About 83,000 compounds went through this panel and 20% of them were active in at least one assay; those are over-represented in the sample as a whole.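 48-hour exposure, single concentration, 96-well plates; percent growth endpoint where 0 means no net growth. Active: below 10.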 Activity calls are given as the source filed them.
# System: HL-60(TB) leukemia
# Assay: NCI-60 one-dose screen, 48 h (100 = growth as untreated, 0 = no growth, -100 = all killed)
# Conditions: 10 µM unless noted
row,Compound,growth
1,CCCCN1CCCCn2c1nc1c2c(=O)n(C)c(=O)n1C,108% (inactive)
2,Cn1cc(-c2csc(-c3cn(CCN)c4ccc(F)cc34)n2)c2cccnc21,47.1% (inactive)
3,Cc1cc(C)c(C=O)c(C)c1,84.1% (inactive)
4,CCCCC1COc2cccc3c2N1C=C/C3=C\C(=O)N(C)c1ccccc1 (stereo unspecified),9.39% (active)
5,O=C(NC(Cc1nnc2n(Cc3ccccc3)c(=O)c3c4c(sc3n12)CCCC4)c1ccc(Cl)cc1)c1ccccc1 (stereo unspecified),78.5% (inactive)
6,CNc1nc2ncc(-c3c(C)noc3C)cc2n1Cc1ccccc1,8.97% (active)
7,COc1ccc(C(=O)c2cc3c(N)c(C(=O)Nc4ccc(C)cc4)sc3nc2C)cc1,7.74% (active)
8,CCN1CCN(c2nc(NNC(=O)c3ccccc3)nc(N3CCN(C(c4ccccc4)c4ccccc4)CC3)n2)CC1,23.3% (inactive)
9,O=C(O)c1cccc2oc(-c3ccccc3O)nc12,49.8% (inactive)
10,C=C1C(=O)O[C@H]2[C@H]1CC/C(COC(=O)N1CCC[C@H]1C(=O)Nc1ccc(OC)c(C(N)=O)c1O)=C\CC[C@@]1(C)O[C@@H]21,-10% (active)
11,Cc1ccc(/C=C/C(=N/N=C(N)N)c2ccccc2)cc1,7.52% (active)
12,O=c1c2ccccc2sc2c(NCCN3CCOCC3)nc3ccccc3c12,75.9% (inactive)
13,COc1c(F)cc(-n2c(C(=O)N3CC(F)C3)cc3cccnc32)cc1F,98.3% (inactive)
14,CC(C)NC(=O)N1C(=O)CCC1NNC(=O)c1ccc([N+](=O)[O-])cc1 (stereo unspecified),107% (inactive)
15,O=C1C=CC(Nc2ccccc2[N+](=O)[O-])C1Nc1ccccc1[N+](=O)[O-] (stereo unspecified),25.1% (inactive)
16,Fc1ccc2c(c1)c(-c1nc(-c3c[nH]c4ncccc34)cs1)cn2CCCN1CCOCC1,21.9% (inactive)
17,COc1cc(/C=C2\C(=O)N(CC(O)COc3cc(O)c4c(=O)cc(-c5ccccc5)oc4c3)c3ccccc32)cc(OC)c1O (stereo unspecified),80.5% (inactive)
18,NC(=O)c1c(Nc2ccccc2)nn2cc(-c3nc4ccccc4s3)c(N)nc12,101% (inactive)

row,Compound,growth
1,CSc1nc(-c2ccc(F)cc2)c(C#N)c(N2CCOCC2)n1,79.6% (inactive)
2,Nc1ncnc2c1N=C(c1ccc(Br)cc1)CC(c1cccc(Nc3ccnc4cc(C(F)(F)F)ccc34)c1)N2 (stereo unspecified),38.1% (inactive)
3,CN(C)c1ccc(O)c2c1CC1CC3C(N(C)C)C(=O)C(C(N)=O)=C(O)C3(O)C(=O)C1=C2O (stereo unspecified),51.3% (inactive)
4,CC1CCc2c(sc(NC(=O)CSc3nnc4ccccn34)c2C(N)=O)C1 (stereo unspecified),74.9% (inactive)
5,COc1cc2ncnc(Nc3ccc(S(=O)(=O)Nc4cc(C)on4)cc3)c2cc1OCCCN1CCN(c2ccc(F)cc2)CC1,112% (inactive)
6,COc1ccc2nc3cc([N+](=O)[O-])ccc3c(NNc3ccccc3)c2c1,121% (inactive)
7,COc1cc(/C=C2\CN(C)C/C(=C\c3cc(CN4CCOCC4)c(O)c(OC)c3)C2=O)cc(CN2CCOCC2)c1O,32.6% (inactive)
8,COC(=O)[C@]12CCC(C)(C)C[C@H]1[C@H]1/C(=N/OCCc3nn[nH]n3)C[C@@H]3[C@@]4(C)CC[C@H](OC(C)=O)C(C)(C)[C@@H]4CC[C@@]3(C)[C@]1(C)CC2,10.4% (inactive)
9,COc1cc2nc3cc([N+](=O)[O-])ccc3c(Cl)c2cc1OC,109% (inactive)
10,COC(=O)C1CCCN1C(=O)[C@@H]1CCCN1C(=O)[C@H](Cc1c[nH]c2ccccc12)NC(=S)Nc1cc(C(F)(F)F)cc(C(F)(F)F)c1 (stereo partly specified),-43.8% (active)
11,Clc1cc(Cl)c(Cl)c(-c2nc(-c3cccnc3)cs2)c1,-3.35% (active)
12,Cc1ccc(C(=O)N/N=C/c2cccc([N+](=O)[O-])c2)cn1,74% (inactive)
13,NC(=O)CCC(C(=O)O)N1C(=O)c2ccc(O)cc2C1=O (stereo unspecified),134% (inactive)
14,COc1cc(NC(=O)NCc2ccco2)ccc1-c1ccc(NC(=O)NCc2ccco2)cc1OC,57.4% (inactive)
15,COc1cc(OC)cc(-c2n/c(=C\c3c(O)[nH]c4ccc(OC)cc34)cc3c2=Nc2ccccc2-3)c1,80% (inactive)
16,CC(=O)N1CCN(c2ccc(OCC3CO[C@](Cn4ccnc4)(c4ccc(Cl)cc4Cl)O3)cc2)CC1 (stereo partly specified),56.5% (inactive)
17,Cn1c2ccccc2c2c3c(c4c5ccccc5n(CCCCCC#N)c4c21)C(=O)N(O)C3=O,-22.3% (active)
18,CC(C)[C@@H]1CC[C@]2(C(=O)NCCCCN=C(N)N)CC[C@]3(C)[C@H](CC[C@@H]4[C@@]5(C)CCC(=O)C(C)(C)[C@@H]5CC[C@]43C)[C@@H]12,13.5% (inactive)

# Source: PubChem BioAssay (NCI)
